Data from PubChem BioAssay (NCI).
The panel holds about 83,000 compounds, 20% with a hit somewhere; the sample as a whole holds those more often.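 Testing used 96-well plates and a 48-hour single-concentration exposure. Example: -40 means 40% of the starting cells died.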 The source made the active and inactive calls. The calls were made as follows: active = growth percent below 10; inactive = the rest.

Key:
Test in all cases: NCI-60 one-dose screen, 48 h (100 = growth as untreated, 0 = no growth, -100 = all killed)
Settings in all cases: 10 µM unless noted
[1] = system: DU-145 prostate
[2] = system: K-562 leukemia
[3] = system: MALME-3M melanoma
[4] = system: MDA-MB-231 breast
[5] = system: RXF 393 renal
[6] = system: SF-268 CNS
[7] = system: SF-295 CNS
[8] = system: SF-539 CNS
[9] = system: UACC-257 melanoma
[10] = system: M14 melanoma
[11] = system: HCT-15 colon
[12] = system: HT29 colon
[13] = system: SNB-75 CNS
[14] = system: SNB-19 CNS
[15] = system: U251 CNS
[16] = system: PC-3 prostate
[17] = system: UACC-62 melanoma
[18] = system: LOX IMVI melanoma
[19] = system: SK-MEL-28 melanoma
[20] = system: SK-MEL-5 melanoma

Measured: growth

O=C1c2cc3c(cc2-c2c1c1ccc(F)cc1c(=O)n2CCCN1CCOCC1)OCO3
inactive: [1] 28.4% | [2] 41.6% | [3] 101% | [4] 105% | [5] 70.6% | [6] 43.3% | [7] 21.7% | [8] 11.2% | [9] 62.7% | [10] 23.2% | [11] 72.5% | [12] 42% | [13] 53.9% | [14] 39.1% | [15] 14.2% | [16] 60% | [17] 13.3% | [19] 80.1%
active: [18] 8.74%

Cn1cc(-c2csc(-c3cn(CCCN4CCCCC4)c4ccc(F)cc34)n2)c2cccnc21
inactive: [1] 98% | [4] 64.2% | [5] 64.9% | [6] 89% | [7] 99.9% | [8] 83.6% | [9] 70.6% | [11] 77.5% | [12] 75.2% | [13] 77.2% | [14] 90.3% | [15] 85.2% | [16] 71.5% | [18] 85.4%
active: [2] 0.833% | [3] -43% | [10] -73.4% | [20] -27.7% | [19] -78.9%

COc1ccc(-c2nc(SCC(=O)Nc3ccc(C(C)=O)cc3)[nH]c(=O)c2C#N)cc1
inactive: [1] 106% | [2] 98.8% | [3] 103% | [4] 95.2% | [5] 108% | [6] 101% | [7] 95.1% | [8] 97.6% | [9] 84.7% | [10] 87.6% | [11] 103% | [12] 101% | [13] 88.3% | [14] 96.5% | [15] 89.4% | [16] 88% | [20] 100% | [18] 96.2% | [19] 101%

Fc1ccc(Nc2ccc3c(OCCCN4CCOCC4)cccc3n2)cc1F
active: [2] 1.64% | [12] 6.29% | [18] 6.82%
inactive: [1] 76.9% | [3] 70.3% | [4] 29.8% | [5] 80.5% | [6] 71.3% | [7] 78.3% | [8] 52.2% | [9] 94% | [10] 69.2% | [11] 34% | [13] 66.6% | [14] 90.5% | [15] 64.2% | [16] 80.5% | [17] 62.4% | [19] 80.4%

CCCNc1nc(N(C)O)nc(N(C)O)n1
inactive: [1] 24.9% | [2] 50.7% | [3] 83.2% | [4] 39.5% | [5] 39% | [6] 35.2% | [7] 21.5% | [8] 27.1% | [9] 56.2% | [10] 20.7% | [11] 26.5% | [12] 40.7% | [13] 77.3% | [14] 38.3% | [15] 27.8% | [16] 51.9% | [17] 31.5% | [18] 22.9% | [19] 41.4%

O=c1[nH]c2c3ccncc3cc(-c3cccc(Cl)c3)c2c2cnccc12
inactive: [1] 39.5% | [2] 75% | [3] 69.1% | [4] 35.1% | [6] 53.9% | [7] 31.4% | [9] 49.5% | [10] 55.2% | [11] 43.3% | [12] 28.1% | [14] 75.7% | [15] 13.4% | [16] 42.2% | [18] 19.9% | [19] 25%
active: [5] -16.5% | [8] 2.59% | [13] -21.8%

COc1ccc(-c2cc(-c3cccs3)n(N=O)c(=O)c2C#N)cc1
inactive: [1] 119% | [2] 34.3% | [3] 127% | [4] 100% | [5] 96.3% | [6] 110% | [7] 102% | [8] 96.5% | [9] 101% | [10] 116% | [11] 129% | [12] 107% | [13] 88.9% | [14] 99.1% | [15] 112% | [16] 104% | [17] 95.4% | [18] 96.3% | [19] 124%

Brc1ccc(Cn2nnnc2-c2ccn(-c3ccccc3)n2)cc1
inactive: [1] 85.8% | [2] 46.2% | [3] 103% | [4] 73.5% | [5] 87.1% | [6] 73.2% | [7] 50.5% | [8] 80.8% | [9] 28.8% | [10] 83.4% | [11] 83% | [12] 63.6% | [13] 90.1% | [14] 78.9% | [16] 60.8% | [20] 74% | [17] 53% | [19] 95.3%

O=C1/C(=C\c2ccc(Br)o2)SC(=S)N1CCc1ccc(O)cc1
inactive: [1] 43% | [2] 65.6% | [3] 69% | [4] 53.2% | [5] 51.9% | [6] 96% | [7] 94.9% | [8] 52.3% | [9] 77.2% | [10] 73.7% | [11] 72.1% | [12] 114% | [13] 65.6% | [14] 88.1% | [15] 96.5% | [16] 77.2% | [17] 64% | [19] 55.3%

Cc1cc(Cl)nc(N(CCCNc2ccnc3cc(Cl)ccc23)Cc2ccco2)n1
inactive: [1] 46.2% | [4] 22.9% | [5] 26.6% | [6] 52.5% | [7] 20.6% | [8] 20.1% | [9] 23.3% | [11] 18.3% | [13] 59.6% | [14] 31.5% | [15] 26.9% | [18] 10.7% | [19] 16.1%
active: [2] 0.302% | [3] 4.4% | [10] -6.17% | [12] 8.64% | [16] 5.4%

CCN1CCN(C(=O)[C@]23CC[C@@H](C)[C@H](C)[C@H]2C2=CC[C@@H]4[C@@]5(C)C/C(=C/c6cccc(OC)c6OC)C(=O)C(C)(C)[C@@H]5CC[C@@]4(C)[C@]2(C)CC3)CC1
inactive: [1] 57.3% | [2] 16.3% | [3] 35.2% | [4] 36.5% | [5] 30.2% | [6] 45.5% | [7] 50.7% | [8] 58.5% | [9] 46.4% | [10] 29.5% | [11] 19.2% | [12] 21.5% | [13] 35.6% | [14] 53.1% | [15] 38.4% | [16] 18.8% | [17] 57.4% | [19] 58.7%

COC(=O)CNc1nc(N(C)O)nc(N(C)O)n1
inactive: [1] 34.7% | [2] 35% | [3] 97.6% | [4] 43% | [5] 47.2% | [6] 34.3% | [7] 45.2% | [8] 47.5% | [9] 76.9% | [10] 46% | [11] 30.4% | [12] 41.7% | [13] 96.4% | [14] 47.6% | [15] 36.5% | [16] 37.9% | [17] 42.9% | [18] 33.4% | [19] 42%
